Assay [1] can be described thus: resazurin metabolic signal in HepG2 cells – cell-based, resazurin fluorescence, 24 h, PK04 Diversity Set, profiling panel (AID 1172). Further: test concentration not given here. The settings on record: HepG2 viability, higher = more signal. (The colour change of resazurin is a common sign of viable cells or microbes.)
Assay [2] is described as follows: budding yeast growth changes without added modifier – OD600, strain BY4716, 24 h, basal condition, primary screen (AID 1173). The settings on record: S. cerevisiae BY4716 growth, OD600, 24 h; higher = more signal, called active from +8 up or from −8 down.
Assay [3] in a line: viability profiling in MM1S myeloma cells – cell-based, resazurin fluorescence, basal, 24 h, PK04 Diversity Set, profiling panel (AID 1174). Further: test concentration not given here. The following applies: higher = more signal, called active from +8 up or from −8 down.
The target in assay [4] is Dihydroorotate dehydrogenase (quinone), mitochondrial (Plasmodium falciparum (isolate 3D7)) (UniProt Q08210). In words: inhibition of P. falciparum DHODH – biochemical, C-terminal His tag, absorbance 600 nm, primary screen (AID 1175).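 Further: recombinant parasite enzyme with a five histidine tag at its C terminus; test concentration not given here.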 The following applies: PfDHODH enzyme, DCIP absorbance 600 nm; higher = more signal, called active from +8 up or from −8 down.
Chain of Dihydroorotate dehydrogenase (quinone), mitochondrial (Plasmodium falciparum (isolate 3D7)) (Q08210 whole entry, looked up): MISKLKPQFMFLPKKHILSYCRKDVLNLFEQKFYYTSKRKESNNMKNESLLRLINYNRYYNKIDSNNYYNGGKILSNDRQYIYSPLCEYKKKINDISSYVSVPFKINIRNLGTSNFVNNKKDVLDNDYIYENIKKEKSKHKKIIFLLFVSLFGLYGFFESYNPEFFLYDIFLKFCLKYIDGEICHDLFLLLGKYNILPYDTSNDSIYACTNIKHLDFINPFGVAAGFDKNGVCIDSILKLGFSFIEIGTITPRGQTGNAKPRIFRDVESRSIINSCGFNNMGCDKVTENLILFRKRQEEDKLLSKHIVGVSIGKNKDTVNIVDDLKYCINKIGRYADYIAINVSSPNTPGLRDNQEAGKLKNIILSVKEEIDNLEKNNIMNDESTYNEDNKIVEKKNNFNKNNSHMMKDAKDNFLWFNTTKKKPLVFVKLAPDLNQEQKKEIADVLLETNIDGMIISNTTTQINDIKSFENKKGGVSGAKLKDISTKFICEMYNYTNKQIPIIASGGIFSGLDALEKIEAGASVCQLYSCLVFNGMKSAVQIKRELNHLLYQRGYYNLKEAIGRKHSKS
Assay [5] is described as follows: inhibition of PAO1 biofilm formation – strain PAO1, LB-PBS medium, absorbance 600 nm, primary screen (AID 1176). Further: test concentration not given here. The following applies: P. aeruginosa PAO1 growth/biofilm, A600, 12 h; higher = more signal.
Assay [6] is described as follows: growth modulation of vineyard yeast isolate – strain RM11-1a, OD600, basal, 24 h, primary screen (AID 1177).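 Further: cultures grown under basal conditions with no added stressor; test concentration not given here.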 The following applies: S. cerevisiae RM11-1a growth, OD600, 24 h; higher = more signal, called active from +8 up or from −8 down.
The nature of assay [7]: growth of efflux-deficient E. coli DRC39 – strain DRC39, OD650, 24 h, E. coli filamentation inducers, primary screen (AID 1178).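 Further: growth measured as culture turbidity by optical density at 650 nm; test concentration not given here.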 The following applies: E. coli DRC39 acrAB, higher = more signal, called active from +8 up or from −8 down.
Assay [8] in a line: growth of efflux-deficient E. coli DRC39 – strain DRC39, OD650, 48 h, E. coli filamentation inducers, primary screen (AID 1179).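 Further: screen aims at cell division blockers that make cells filament.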 The settings on record: E. coli DRC39 delta-acrAB growth, higher = more signal, called active from +8 up or from −8 down.
A short description of assay [9]: viability profiling in RPMI8226 myeloma cells – cell-based, resazurin fluorescence, basal, 24 h, PK04 Diversity Set, profiling panel (AID 1180).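 Further: RPMI8826 multiple myeloma cell line at 5000 cells per well; test concentration not given here.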 The following applies: higher = more signal.
In assay [10] the target is E3 ubiquitin-protein ligase XIAP (Homo sapiens) (UniProt P98170). In words: small molecules binding XIAP protein – biophysical, small-molecule microarray, fluorescence 635 nm, primary screen (AID 1181).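 Further: score merges 667 nm emission and signal to noise over triplicate slides.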 The following applies: higher = more signal.
Chain of E3 ubiquitin-protein ligase XIAP (Homo sapiens) (P98170 whole entry, looked up): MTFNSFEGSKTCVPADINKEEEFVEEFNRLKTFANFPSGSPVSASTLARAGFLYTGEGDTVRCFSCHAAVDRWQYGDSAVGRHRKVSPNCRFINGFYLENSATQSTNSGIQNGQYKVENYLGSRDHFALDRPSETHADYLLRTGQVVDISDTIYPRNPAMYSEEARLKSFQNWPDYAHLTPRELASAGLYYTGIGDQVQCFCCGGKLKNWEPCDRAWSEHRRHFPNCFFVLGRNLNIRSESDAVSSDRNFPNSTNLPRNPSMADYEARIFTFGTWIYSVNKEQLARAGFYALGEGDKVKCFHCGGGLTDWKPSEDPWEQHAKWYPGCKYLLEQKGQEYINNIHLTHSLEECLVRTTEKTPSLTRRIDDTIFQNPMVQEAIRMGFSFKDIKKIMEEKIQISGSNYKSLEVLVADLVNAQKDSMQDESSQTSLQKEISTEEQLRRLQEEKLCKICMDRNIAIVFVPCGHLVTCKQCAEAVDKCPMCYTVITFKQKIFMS

The structures appear in SMILES notation. The source made the active and inactive calls. Unless noted, how the calls were made is not given here.

Here are results for twelve compounds from PubChem BioAssay.

`O=C1OCCC/C=C\[C@H]2OC34C=CCN(CCN5CCOCC5)C(=O)[C@H]3N(CCCO)C(=O)[C@@H]4C12` (stereo not given in full): the z-score in assay [1] was -0.0764; in [2] it was -0.314 (inactive); in assay [3], -0.146 (inactive); in assay [5] it was -0.525 (inactive); in [6] it was -1.22 (inactive); in assay [7], -0.0395 (inactive). In addition, the z-score is -0.125 (inactive) in assay [8] and 0.125 in assay [9]. Besides, the composite z-score is -0.053 (inactive) in [4] and 0.138 in assay [10].
On to `CN1C(=O)C2C=CC(C(O)c3cccs3)N(Nc3ccccc3)C2C1=O` (stereo not given), for which the z-score in assay [1] was -0.698; in assay [2], 0.702 (inactive); in [3], -0.861 (inactive); in assay [5], 0.847 (inactive); in [6] it was -0.0337 (inactive); in assay [7], -0.947 (inactive). In addition, the z-score was -0.724 (inactive) in [8] and -1.15 in assay [9]. The composite z-score was -0.607 (inactive) in [4] and 0.311 in [10].
In the case of `C=C(CCCC)/C(=C/C[C@@H](OC(C)=O)c1ccccc1OCCO)c1cnc2ccccc2c1`, the z-score was -1.25 in assay [1]; -1.66 (inactive) in [2]; -0.614 (inactive) in assay [3]; 0.191 (inactive) in assay [5]; 0.862 (inactive) in assay [6]; -0.765 (inactive) in assay [7]. Besides, the z-score is -0.587 (inactive) in assay [8] and -0.52 in assay [9]. Also, the composite z-score in assay [4] was -7.22 (inactive); in assay [10], -0.198.
For the compound `C=CCN(Cc1ccccc1)C(=O)C(c1cccs1)N(CCOCCO)C(=O)/C=C\C(=O)O` (stereo not given), the z-score in [1] is -0.393; in assay [2] it was -1.1 (inactive); in [3], 0.666 (inactive); in [5], 0.661 (inactive); in [6], -0.947 (inactive); in assay [7], 0.441 (inactive). Moreover, the values for the z-score in assay [8] and in [9] were 1.05 (inactive) and 0.463, respectively. Moreover, the composite z-score is -1.37 (inactive) in assay [4] and 0.223 in assay [10].
With `CCCCCN1CC=CC23O[C@@H]4/C=C\CCCOC(=O)C4[C@H]2C(=O)N(C(CO)C(C)C)[C@@H]3C1=O` (stereo not given in full), the z-score is 1.05 in assay [1]; 0.367 (inactive) in [2]; 0.641 (inactive) in [3]; -0.124 (inactive) in assay [5]; 0.226 (inactive) in [6]; 0.299 (inactive) in assay [7]. Further, the results for the z-score in assay [8] and in [9] were 0.0539 (inactive) and 0.574, respectively. For the same compound, the composite z-score in assay [4] was -2.08 (inactive); in [10], 0.177.
`C=C(/C(=C/C[C@@H](OC(C)=O)c1ccc(OCCO)cc1)c1cnc2ccccc2c1)C(C)C`: the z-score in assay [1] is 1.22; in assay [2], -2.05 (inactive); in assay [3] it was -0.318 (inactive); in [5], -0.165 (inactive); in assay [6], -1.87 (inactive); in [7], 1.58 (inactive). The z-score in assay [8] is 0.79 (inactive); in assay [9], 1.05. Moreover, the composite z-score was -7.29 (inactive) in [4] and 0.287 in assay [10].
Turning to `[N-]=[N+]=NCc1ccccc1C[C@]1(C(=O)NCC(O)CO)N=C(c2ccc(OCCCO)cc2)O[C@H]1c1ccccc1` (stereo not given in full), the z-score in assay [1] was -0.237; in [2], -1.16 (inactive); in assay [3], -0.525 (inactive); in [5], 0.826 (inactive); in [6] it was 0.125 (inactive); in assay [7], -0.376 (inactive). The z-score in [8] was -0.193 (inactive); in assay [9], -0.977. Moreover, the composite z-score in [4] was 0.105 (inactive); in [10], 0.035.
Regarding `O=C1[C@H]2C=C(Br)[C@H](C[C@@H]2c2ccccc2)[C@@]12CO2`, the z-score in assay [1] is -0.25; in assay [2] it was -7.98 (inactive); in [3], -0.727 (inactive); in assay [5], -0.14 (inactive); in [6], -0.13 (inactive); in assay [7], -1.29 (inactive). Moreover, the z-score in [8] is -1.58 (inactive); in [9], -0.579. For the same compound, the composite z-score in [4] is 0.402 (inactive); in [10], -0.228.
Consider `COCCOC(=O)N1C(=O)[C@@]2(c3cc(C#CC4(O)CCCCCC4)ccc31)[C@H](c1ccc(O)cc1)N1[C@H](c3ccccc3)[C@H](c3ccccc3)OC(=O)[C@H]1[C@@H]2C(=O)Nc1nc2ccccc2s1`, for which the z-score in assay [1] was -0.181; in [2], -0.213 (inactive); in [3] it was 0.0851 (inactive); in [5], 0.51 (inactive); in assay [6] it was 0.443 (inactive); in assay [7], -0.239 (inactive). Besides, the z-score in assay [8] was 0.208 (inactive); in assay [9], -0.815. For the same compound, the composite z-score in [4] is 0.811 (inactive); in assay [10] it was 0.0679.
Turning to `N#Cc1ccc(NN2C(C(O)c3c(F)cccc3Cl)C=CC3C(=O)N(c4ccccc4)C(=O)C32)cc1` (stereo not given), the z-score was -1.31 in assay [1]; 0.566 (inactive) in assay [2]; -0.392 (inactive) in [3]; 1.01 (inactive) in [5]; -0.0762 (inactive) in [6]; -0.731 (inactive) in assay [7]. Also, the results for the z-score in [8] and in assay [9] were -0.445 (inactive) and -0.739, respectively. Further, the composite z-score was 1.67 (inactive) in assay [4] and 0.585 in assay [10].
Turning to `O=C1c2ccccc2[C@](Cc2ccccc2I)(C(=O)NC2CC2)[C@H](c2ccc(CO)cc2)N1Cc1ccccc1`, the z-score in assay [1] was 0.621; in assay [2], 0.401 (inactive); in [3], 0.414 (inactive); in assay [5] it was 0.14 (inactive); in assay [6] it was -0.377 (inactive); in assay [7] it was -0.0358 (inactive). In addition, the values for the z-score in assay [8] and in assay [9] were 0.0388 (inactive) and 0.535, respectively. For the same compound, the composite z-score in assay [4] was 0.159 (inactive); in assay [10], -0.0663.
Turning to `COc1ccc(C(=O)Nc2cccc(CN3C(=O)[C@]4(O[C@H](CCO)[C@@H]([Si](C)(C)c5ccc(OC)cc5)[C@@H]4C)c4ccccc43)c2)cc1`, the z-score in [1] was -6.28; in [2] it was -3.7 (inactive); in assay [3], -9.11 (active); in assay [5], 1.01 (inactive); in assay [6] it was 4.05 (inactive); in assay [7], 0.127 (inactive). The results for the z-score in assay [8] and in [9] were -0.903 (inactive) and -6.27, respectively. Also, the composite z-score is 0.255 (inactive) in [4] and 0.0847 in assay [10].
